Bioassay records as filed in PubChem.
Tau fluor counter = counter-screen for tau fibril formation inhibitors; tau K18 P301L Alexa594 fluorescence, heparin fibrillization; Potency, µM (doses to about 57.7 µM), without a hit: at the highest dose activity change, negative = decrease; hit rate 0.93% among 280,000; AID 1463; also: potency is read from the fitted curve at half-maximal effect; nearly all actives have a fitted effect of over 55% in size
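Human K18 P301L tau (15 uM unlabeled plus 0.24 uM Alexa 594-labeled, final) in 100 mM sodium acetate pH 7 was mixed with compound and 20 uM heparin and incubated 6 hr at 37 C.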
Tau ThT inhib = blocks human tau fibril formation measured by thioflavin T; Potency, µM (highest dose often 57.4 µM), for inactives: top-dose activity, negative = inhibition, usual class: inhibitors; P10636; recombinant tau K18 P301L (four-repeat tau fragment), heparin-induced fibrillization, ThT fluorescence; hit rate 2.1% among 270,000; AID 1460; also: potency is read from the fitted curve at half-maximal effect; nearly all actives have a fitted effect of over 55% in size
Target sequence (P10636 561-689 P618L limits assumed): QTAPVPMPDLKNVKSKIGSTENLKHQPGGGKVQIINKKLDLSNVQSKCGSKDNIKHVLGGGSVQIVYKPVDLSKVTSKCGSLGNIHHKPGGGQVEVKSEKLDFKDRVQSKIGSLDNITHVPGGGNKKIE
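In this qHTS, human K18 P301L tau is incubated with compound and heparin for 6 hr at 37 C, and Thioflavin T fluorescence then reports fibril load.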
TRb-SRC2 inh = disrupts binding of human TR beta to SRC2; Potency, µM (highest dose often 106 µM), without a hit: at the top dose activity change, negative = inhibition, hits mostly inhibitors; AID 1469; hit rate 0.065% among 280,000; TRbeta-SRC2 peptide binding, fluorescence polarization; receptor liganded with 1 µM T3;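 also: potency is read from the fitted curve at half-maximal effect; plate controls were bound peptide for no effect and peptide without receptor for full effect; nearly all actives have a fitted effect of over 50% in size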
Target sequence (P10828 whole entry, looked up): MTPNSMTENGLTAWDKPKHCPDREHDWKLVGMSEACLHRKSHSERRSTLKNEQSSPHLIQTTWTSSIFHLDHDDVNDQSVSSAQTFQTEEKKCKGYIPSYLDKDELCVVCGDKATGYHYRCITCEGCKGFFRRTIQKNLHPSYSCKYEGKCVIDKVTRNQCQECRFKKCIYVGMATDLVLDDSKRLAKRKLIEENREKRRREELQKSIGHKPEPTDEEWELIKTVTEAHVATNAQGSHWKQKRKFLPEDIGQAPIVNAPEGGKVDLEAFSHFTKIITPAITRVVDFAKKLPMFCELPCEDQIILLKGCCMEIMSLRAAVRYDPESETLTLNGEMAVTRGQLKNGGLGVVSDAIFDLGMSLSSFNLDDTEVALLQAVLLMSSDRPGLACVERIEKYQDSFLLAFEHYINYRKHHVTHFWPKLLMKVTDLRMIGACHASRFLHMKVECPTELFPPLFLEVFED
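Polarization signal, normalized between peptide-alone and full complex controls, measured compound effects on T3-liganded human TRb LBD (0.6 uM) binding 20 nM Texas Red SRC2 peptide after 5 hr.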
PNC assembly inh = perinucleolar compartment assembly inhibition; PC3M PTB-GFP, PNC prevalence imaging, 16 h; active compounds read low; activity change (PNC), negative = inhibition, % at 10 µM; hit rate 3.1% among 140,000; AID 2417;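 active = readout at or below -70, meaning at least 70% loss of cells showing the perinucleolar compartment, a nuclear body marking cancer cells; inconclusive = readout between -30 and a set limit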;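 also: plate controls were DMSO wells for no effect and camptothecin positive control wells for full effect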
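Compounds are pinned in duplicate onto adhered PC3M cells stably expressing GFP-tagged PTB and incubated 16 h at 37 C. Cells are then fixed, nuclei stained with Hoechst, and PNC-positive cells counted.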
TR SRC2 fluor cs = Texas Red fluorescence interference in TRb-SRC2 counter-screen; TRb/SRC2 Texas Red total fluorescence interference; Potency, µM (series often up to 106 µM), for inactives: at the top dose fluorescence change, negative = quenching; hit rate 0.29% among 280,000; active = well fitted curve in either direction with a large enough effect; inconclusive = small, poorly fitted or top-dose-only effect; also: potency is read from the fitted curve at half-maximal effect
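Human TRb ligand-binding domain at 0.6 uM with 20 nM Texas Red SRC2 peptide in Tris buffer containing 1 uM T3 and 5% DMSO, incubated with compound 5 h at ambient temperature. Total fluorescence (555/632 nm) calculated as parallel + 2 × perpendicular.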
Tau FP inhib = tau fibrillization inhibition (FP). Potency, µM (titrated, usually from 57.7 µM), for the others: at the top dose activity, negative = inhibition, usual class: inhibitors. P10636. hit rate 0.39% among 280,000. K18 P301L tau heparin fibrillization, Alexa594 FP, 6 h; also: potency is read from the fitted curve at half-maximal effect; nearly all actives have a fitted effect of over 55% in size
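Steps: dispense K18 P301L tau (15 uM plus 0.24 uM Alexa 594 tracer, final) in pH 7 sodium acetate; add compound; add heparin (20 uM final); incubate 6 hr, 37 C; add ThT (30 uM final); after 1 hr ambient, read FP.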
Starred values were filed as active, the others as inactive; ? = inconclusive; . = no result shown; [ ] = remark or other dose. An excerpt weighted towards active compounds, which were near 4.6% of everything screened. Unless noted, calls follow the shape of the dose curve; as a rule, active = well fitted curve in the direction sought with a large enough effect; inconclusive = small, poorly fitted or top-dose-only effect, or another doubt; inactive = no such curve, though single readings can be large; an effect the other way counts as inactive or inconclusive. Unless noted, % is scaled to controls: 0 for no effect and ±100 for the full control effect.

SMILES | Tau fluor counter | Tau ThT inhib | TRb-SRC2 inh | PNC assembly inh | TR SRC2 fluor cs | Tau FP inhib
Nc1ccc2oc3ccc(N)cc3c(=O)c2c1 | -20.4% | 14.1µM* | 7.9% | 27.4 | -8.4% | 3.7%
Cc1cc(C)c2cc(CN(CC3CCCO3)C(=S)NCc3ccco3)c(=O)[nH]c2c1 (stereo not given) | -4.8% | -13.4% | -0.4% | . | -0.9% | 10.2%
CSc1nc2ccc(S(=O)(=O)N3CCCCC3)cc2s1 | -13.0% | -5.9% | -5.9% | -19.2 | -2.8% | -13.2%
COc1ccccc1NC(=O)N1CCCC1C(=O)Nc1ccc(NC(C)=O)cc1 (stereo not given) | -4.2% | -10.2% | -2.5% | -29.5 | -0.4% | -0.6%
COc1cccc([C@@H]2Oc3ccc(OC)cc3C(=O)[C@H]2OC(=O)Nc2ccc(C)c(Br)c2)c1 | -22.2% | -12.0% | -0.5% | . | -1.0% | -8.5%
Cc1ccc(CNC(=O)c2cc(S(=O)(=O)N3CCCC(C)C3)cn2C)cc1 (stereo not given) | -4.0% | -0.8% | -5.6% | . | 0.9% | -1.5%
COc1ccc(/C(C)=N\n2cnnc2)cc1 | 11.5% | -5.0% | 3.1% | -26.8 | -2.2% | 9.4%
Nc1nc(-c2ccc(Cl)cc2)c(N=Nc2ccc(S(=O)(=O)N3CCOCC3)cc2)s1 | 11.2µM*[quencher] | 14.1µM* | 0.6% | -10.1 | 1.6% | ?
CCOC(=O)C1CCN(C(=O)Cn2cc(C(=O)C3CC3)c3ccccc32)CC1 | 1.2% | -3.2% | -3.1% | ? | 0.5% | -1.7%
COc1ccc(C2NC(=O)C(C#N)=C(S)N2c2ccccc2)cc1OC (stereo not given) | -11.6% | ? | -2.0% | . | 0.2% | ?
COc1ccccc1N1CCN(C2CCN(C(=O)c3cccs3)CC2)CC1 | 0.1% | -3.7% | -7.7% | -118.9* | -0.2% | 6.7%
COc1ccc(OC)c(Nc2nc(-c3sc(NC(=O)CC(C)C)nc3C)cs2)c1 | 12.6µM*[quencher] | ? | 7.0% | 21.5 | -3.6% | -5.1%
C1=C2C[N+]3(CCCC3)CC2Cc2ccc3ccccc3c21 (stereo not given) | -4.2% | 3.1% | -8.6% | ? | -0.6% | -0.3%
CC(=O)N1CCN(c2ccc(NC(=O)c3ccc(N4CCCC4)c([N+](=O)[O-])c3)cc2Cl)CC1 | ? | 3.98µM* | -10.2% | ? | -0.6% | -6.0%
O=C1CC(c2ccco2)CC(O)=C1C=NCCN1CCN(C(=O)Nc2ccc(Cl)cc2)CC1 (stereo not given) | -0.2% | -2.7% | -6.5%[53 µM] | -99.1* | 0.1%[53 µM] | -4.1%
Cc1ccc(C)c(OCCn2c(=O)c3c(ncn3C3CCCC3)n(Cc3ccccc3)c2=O)c1 | -9.6% | -8.1% | -13.2%[53 µM] | -119.3* | -0.7%[53 µM] | 4.7%
Cn1c(SCC(=O)NCCN2C(=O)CSC2=O)nnc1-c1ccccc1 | -4.2% | -4.5% | 7.0% | -81.7* | 4.3% | -2.7%
O=C(Nc1ccc(F)cc1)Nc1csc2c1CCCC2 | 7.08µM*[quencher] | ? | 3.5% | . | -1.1% | -15.6%
COc1cccc(-c2nn(-c3ccccc3)cc2C(=O)Nc2nccs2)c1 | ? | -9.6% | 2.6% | ? | -5.3% | 28.2µM*
Cc1cc(C(C)(C)C)cc(S(=O)(=O)Nc2ccc(O)c(C(=O)O)c2)c1C | -12.3% | -9.9% | -18.0% | 37.2 | -0.5% | 2.6%
Cc1nc2cc(NC(=O)N3CCCCC3)ccc2n1C | -3.7% | -12.2% | -0.3% | -118.9* | -2.2% | -1.4%
CSc1ccccc1NC(=O)CN(C)CC(=O)Nc1ccccc1C(F)(F)F | -13.3% | -9.6% | -0.9% | . | -2.4% | -2.4%
COc1ccc(N/C(=C(/C(Cl)=C(Cl)Cl)[N+](=O)[O-])n2nnc3ccccc32)cc1OC | ? | 14.1µM* | 0.2% | 2.4 | -4.6% | ?
COc1cccc(-n2c(SCc3cc(=O)oc4cc(O)c(O)cc34)nc3ccccc3c2=O)c1 | 14.1µM*[quencher] | 25.1µM* | 6.5% | 9.0 | -28.8% | ?
O=C(Nc1cccc(Cl)c1)N1CCN(Cc2ccccc2)CC1 | -8.2% | ? | -4.0% | -96.3* | -0.2% | -5.8%
SMILES | Tau fluor counter | Tau ThT inhib | TRb-SRC2 inh | PNC assembly inh | TR SRC2 fluor cs | Tau FP inhib
COC(=O)c1ccccc1NC(=O)CSc1nnnn1C1CCCCC1 | -8.7% | -9.5% | -15.5% | -18.4 | -0.2% | 2.4%
CC(C)Oc1cccc(C(=O)NC(=S)Nc2cccnc2)c1 | -7.9% | -11.4% | -4.3% | -12.8 | -2.4% | -2.0%
CCCCn1c(NCc2ccccc2O)nc2ccccc21 | -27.7% | ? | -4.5% | -11.9 | 2.2% | 8.0%
CC/C(=N/NC(=O)CNc1ccc(Cl)cc1C)c1ccccc1 | -11.8% | -6.7% | -11.5% | . | -0.8% | -4.8%
O=C(O)c1ccccc1Nc1ccc([N+](=O)[O-])cc1 | -0.4% | 10µM* | -2.9% | -86.9* | -3.0% | 3.9%
COc1ccc(CC(=O)Nc2cc(C)on2)cc1OC | -5.0% | -5.8% | -8.6% | ? | -4.1% | -3.9%
CCCC(=O)OCCNc1cc(Sc2nc3ccccc3[nH]2)c2nonc2c1[N+](=O)[O-] | -27.8% | ? | 1.1% | 19.0 | 2.3% | -2.0%
COC(=O)c1c(NC(=O)CCCOc2cccc(C)c2)sc2c1CCC2 | -17.9% | ? | 4.2% | . | 6.3% | -8.8%
COc1ccc(C2(C(=O)c3ccccc3)C(=O)c3ccccc3C2=O)cc1 | ? | 14.1µM* | 2.4% | . | -2.0% | ?
CN(C)S(=O)(=O)n1cnc(-c2ccccc2)c1-c1ccccc1 | -0.2% | 4.9% | -0.4% | -117.5* | 2.0% | 6.4%
O=C(NCc1ccccc1)c1nc(-c2ccc(Cl)cc2)n2c1CCCCC2 | -0.4% | -3.2% | -3.7% | . | 20µM*[quencher] | -4.6%
Cc1cc(C)n(CC(O)Cn2c3ccc(Cl)cc3c3cc(Cl)ccc32)c(=O)n1 (stereo not given) | -22.9% | -9.4% | 7.8% | 8.1 | -1.3% | -4.6%
Cc1ccc(-c2cc(-c3ccccc3)[nH]c(=S)c2C#N)cc1 | -18.9% | ? | 8.4% | 24.5 | -2.6% | 0.4%
O=C(C1CC(=O)N(C2CCCC2)C1)N1CCC(Cc2ccccc2)CC1 (stereo not given) | -0.7% | 0.6% | -0.5% | -106.2* | -0.2% | 2.4%
CCOc1ccc(NC(=O)c2c(NCc3cccs3)sc3c2CCC(C)C3)cc1 (stereo not given) | -24.0% | ? | -20.9% | . | 355µM*[quencher] | 3.8%
COc1ccc(C(C(=O)NC2CCCC2)N(C(=O)c2ccoc2C)c2cc(C)cc(C)c2)cc1 (stereo not given) | -1.9% | -17.9% | -3.2% | 37.2 | -0.9% | 7.1%
Nn1c(SCC(=O)NC2CCCCC2)nnc1-c1ccccc1 | -2.2% | -5.7% | 4.5% | ? | 0.0% | -1.7%
Cc1ccc2c(c1)C(c1ccc(F)cc1)N(C(=O)c1cc3ccccc3oc1=O)CC(=O)N2 (stereo not given) | -16.8% | -14.7% | 6.5% | -88.9* | -2.3% | -0.6%
CCC(=O)Nc1cccc(-n2nnnc2SCC(=O)c2ccc(C)c(C)c2)c1 | ? | -4.2% | -6.2% | 23.3 | -0.9% | -14.1%
